# Source: PubChem BioAssay (NCI)
# About 83,000 compounds went through this panel and 20% of them were active in at least one assay; those are over-represented in the sample as a whole.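 Note: values are percent growth. 100 is the growth of untreated cells, values between 100 and 0 indicate rising inhibition; between -100 and 0 indicates cell death.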 A number with no mark means an inactive call. The source made the active and inactive calls. The calls were made as follows: active = growth percent below 10; inactive = the rest.
# Key:
# Assay in all cases: NCI-60 one-dose screen, 48 h (100 = growth as untreated, 0 = no growth, -100 = all killed)
# Conditions in all cases: 10 µM unless noted
# NCI-H23 lung = system: NCI-H23 lung
# NCI-H226 lung = system: NCI-H226 lung
# NCI-H322M lung = system: NCI-H322M lung
# HOP-62 NSCLC = system: HOP-62 NSCLC
# NCI-H460 lung = system: NCI-H460 lung
# HOP-92 NSCLC = system: HOP-92 NSCLC
# NCI-H522 lung = system: NCI-H522 lung
# A549/ATCC NSCLC = system: A549/ATCC NSCLC
# 786-0 renal = system: 786-0 renal
# COLO 205 colon = system: COLO 205 colon
# DU-145 prostate = system: DU-145 prostate
# K-562 leukemia = system: K-562 leukemia
# MALME-3M melanoma = system: MALME-3M melanoma
# MDA-MB-231 breast = system: MDA-MB-231 breast
# RXF 393 renal = system: RXF 393 renal
# SF-268 CNS = system: SF-268 CNS
# SF-295 CNS = system: SF-295 CNS
# SF-539 CNS = system: SF-539 CNS
# UACC-257 melanoma = system: UACC-257 melanoma
# M14 melanoma = system: M14 melanoma
Structure (SMILES),growth (NCI-H23 lung),growth (NCI-H226 lung),growth (NCI-H322M lung),growth (HOP-62 NSCLC),growth (NCI-H460 lung),growth (HOP-92 NSCLC),growth (NCI-H522 lung),growth (A549/ATCC NSCLC),growth (786-0 renal),growth (COLO 205 colon),growth (DU-145 prostate),growth (K-562 leukemia),growth (MALME-3M melanoma),growth (MDA-MB-231 breast),growth (RXF 393 renal),growth (SF-268 CNS),growth (SF-295 CNS),growth (SF-539 CNS),growth (UACC-257 melanoma),growth (M14 melanoma)
COc1cc(N)c2ncccc2c1Cl,104%,96%,97.9%,102%,109%,101%,81.8%,103%,95%,116%,119%,102%,113%,96.2%,96.5%,106%,101%,87.3%,109%,103%
Nc1cc2ccccc2c(O)c1O,54%,81.2%,89.1%,76.9%,86.9%,83.9%,45.3%,96.9%,-32.2% (active),56.5%,92.7%,5.25% (active),-39% (active),-19.9% (active),-52.5% (active),53.6%,85%,16.2%,89.4%,93.3%
O=C(O)Cc1ccc(Cl)cc1,114%,96%,108%,86.9%,107%,38.8%,101%,120%,93.7%,107%,107%,53.6%,102%,102%,125%,105%,97.5%,99.4%,111%,93.1%
Cc1ccc(/C=N/NC(N)=S)s1,99.7%,99.1%,98.9%,102%,103%,100%,105%,109%,109%,104%,110%,103%,108%,104%,99.3%,98.7%,105%,97.6%,109%,102%
Nc1nc(N)nc(N2CCCCC2)n1,107%,103%,94.4%,104%,103%,96.6%,100%,104%,102%,108%,107%,105%,96.3%,96.5%,105%,107%,113%,97.6%,101%,111%
BrCc1cccc(C[P+](c2ccccc2)(c2ccccc2)c2ccccc2)c1,87%,73.7%,89%,33.8%,48.5%,32%,24.6%,69.4%,98.8%,-35.3% (active),64.9%,28.8%,38.3%,93.2%,84.4%,56.4%,72.2%,35.4%,14.2%,51.4%
O=Cc1ccc(O)c(O)c1,100%,95.9%,104%,97.1%,98.9%,84.9%,84.3%,89.4%,101%,95.4%,94.9%,103%,108%,99.7%,88.3%,74.1%,103%,81.9%,93.7%,94.5%
CCC(=O)Oc1c(C)cc(O)c2ccccc12,83.5%,86.8%,87.4%,79.5%,95.6%,79.5%,84.5%,93.4%,84.7%,110%,107%,73.4%,113%,88.6%,92.4%,90.9%,83.4%,91.6%,94.4%,95.2%
Nc1c(O)c(S(=O)(=O)O)c(O)c2c1C(=O)c1ccccc1C2=O,21.5%,41.2%,39%,42.6%,8.34% (active),14.4%,7.56% (active),19%,59.6%,6.29% (active),21.4%,22.1%,-0.703% (active),42.3%,75.3%,45.9%,12.8%,61.6%,1.57% (active),35%
CCN(CC)CCOC(=O)Nc1c(C(C)C)cccc1C(C)C,109%,104%,93.5%,104%,128%,117%,92.8%,95.3%,105%,117%,116%,99%,98.2%,104%,107%,106%,102%,96.6%,97.5%,107%
CCOC(=O)/C(C)=C\c1ccc(OC)c(OC)c1,98.1%,100%,101%,105%,102%,93.6%,107%,101%,95.5%,105%,99.5%,87%,112%,102%,112%,98.3%,100%,101%,108%,105%
NCC(O)C(O)C(O)C(O)CO (stereo not given),98.2%,93.4%,100%,91.4%,102%,80.7%,102%,78.4%,99.2%,101%,101%,103%,90.5%,91.9%,109%,96.2%,106%,101%,85%,93.9%
C#CCSc1nnnn1-c1ccccc1,97.9%,82.5%,98%,105%,95.4%,50.5%,92.9%,64%,92%,113%,79.1%,86%,104%,96%,67.3%,82.5%,81.1%,80.2%,94.4%,104%
Cc1ccc(C)c(CCO)c1,117%,91.8%,108%,92.4%,105%,68.3%,97.8%,92.6%,97.2%,105%,93%,116%,106%,92.6%,103%,96.1%,102%,97.2%,94.8%,108%
CCC(C)c1c(N)n(S(=O)(=O)c2ccc(C)cc2)oc1=O (stereo not given),108%,111%,123%,112%,105%,105%,90.1%,108%,119%,124%,115%,130%,135%,108%,125%,109%,104%,96.6%,90.6%,105%
Nc1cc(F)ccc1[N+](=O)[O-],103%,95.9%,92.6%,110%,103%,89.5%,106%,116%,94.1%,116%,117%,114%,108%,105%,94.3%,111%,108%,101%,118%,94.4%
